Data on 40 compounds can be found in PubChem BioAssay (NCATS).

Each structure is given as a SMILES string. Values joined by “and” are separate entries in the source; they are usually repeats but may differ in a detail not shown here. Identical values can stand only once. Inconclusive results are not listed. A number with no mark means an inactive call. Active and inactive are the calls of the source. The call rests on the fitted dose curve; in most records, active means well fitted inhibition curve with a large enough effect; inconclusive means small, poorly fitted or top-dose-only effect; inactive means no such curve, though single readings can be large or run the other way. Non-standard residues stand in square brackets, D forms with d. Residues, ends and D or L forms follow the SMILES beside them. *: point of attachment. Nva = CCC[C@H](N)C(=O)O; Cbz = O=C(OCc1ccccc1)*
Potency means the concentration at half of the fitted maximal effect.

The test is described as follows: BET inhibitor-based combinations targeting novel dependencies in MECOM-rearranged (r) AML: SET-2 cell line (AID 2202231). Further: nearly all actives have a fitted effect of over 35% in size. Particulars: SET-2 AML cells viability, CellTiter-Glo luminescence, 48 h; viability: stronger effect = lower value, series mostly up to about 46 µM. The text has this: Ecotropic viral insertion site 1 (EVI1) is located on chromosome 3q26.2 as part of the MECOM (MDS and EVI1 complex) locus. Under normal hematopoiesis, EVI1 is a regulator of hematopoietic stem cell maintenance and self-renewal and EVI1 levels decrease as the cells differentiate. In approximately 5-10% of de novo acute myeloid leukemia (AML) EVI1 is aberrantly expressed, including Chromosomal inv(3)(q21;q26.2) or t(3;3)(q21;q26.2) alterations (MECOM-r) that account for about 50% of AML with EVI1 overexpression 31. AMLs with high levels of EVI1 have a poor prognosis and an overall survival time averaging between 10-14 months. EVI1 overexpression confers resistance in leukemia cells, highlighting the need to develop new targeted therapies for EVI1 overexpressing AMLs.
Here, we performed an unbiased chemical drug screening by evaluating the single agent activity of a collection of 2,480 oncology-focused, approved and investigational drugs (NCATS Mechanism Interrogation Plates, MIPE v5.0) against a panel of seven AML cell lines. These included four MECOM-r cell-lines (AML-191, AML-194, UCSD-AML1 and HNT-34) and three non-MECOM-r AMLs (MV4-11, OCI-AML3 and SET-2). Exploiting the mechanistic redundancy built in the library, we identified target-level sensitivities in MECOM-r AML cells and relative activity as compared to other AML subtypes.
A collection of 2480 mechanistically annotated dugs (MIPE v5.0) was used to screen four 3q26.2 rearranged AML cell lines and three non-3q26.2 rearranged AML cell lines. This library purposely exploits redundancy by including multiple inhibitors of key onco-targets, while simultaneously encompassing mechanistic diversity, targeting more than 800 distinct mechanisms of action. Briefly, cells were seeded in 5 uL of growth media using a Multidrop Combi dispenser into 1536 well white polystyrene tissue culture treated plates (Corning) at a density of 500cells/well. For each cell-line, for each of the 2480 drugs in MIPE v5.0 library, an 11-point dose curve was generated via a 1536 pin-tool. Plates were incubated for 48 hr at standard incubator conditions, covered by a stainless steel gasketed lid to prevent evaporation. Cell viability was determined by luminescence based, Cell Titer Glo assay (Promega). In detail, 3 uL of Cell Titer Glo were added to each well and plates were incubated at room temperature for 15 min with a stainless-steel lid in place. Luminescence readings were taken using a Viewlux (PerkinElmer) with a 2 s exposure time per plate. Compound dose-response curves were normalized to DMSO and empty well controls on each plate. Quantitative drug activity data from dose-response curves was determined utilizing area Under the Curve (AUC) and Z-transformed AUC (Z-AUC, a mean-centering transformation applied to each individual cell-line screened).
A general note: ATP-based viability assays read luminescence as a measure of living cells.
In general, viability refers to a read-out of living cells in per cent, often relative to untreated cells. `O=C([C@@H](Cc1cccc(C(F)(F)F)c1)NS(=O)(=O)c1cc(F)c2c(c1)CCNC2)N1CCCC1`: the viability is 107%.
For `NC(=O)NO`, the viability is 114%.
With `COc1cccc2cc(-c3nc(C4CCC(C(=O)O)CC4)n4ncnc(N)c34)[nH]c12` (stereo not given), the Potency was 2.95 µM (active).
Regarding `COC(=O)N1CCN(Cc2cccc(NC(=O)Nc3ccc(C)nc3)c2F)CC1`, the viability was 104%.
For the compound `Cc1cccc(Oc2cnc(=O)[nH]c2)c1`, the viability was 115%.
The same measure, in the same setting: to `COc1ccc(CC2=NN3C([C@@H](CCc4ccccc4)[C@@H](C)O)=NC(C)C3C(=O)N2)cc1OC` (stereo not given in full) belongs 101%; to `CC(=O)O[C@]1(C(C)=O)CC[C@H]2[C@@H]3C=C(C)C4=CC(=O)CC[C@]4(C)[C@H]3CC[C@@]21C`, 110%.
As for `O=c1[nH]c(=O)n([C@H]2C[C@H](O)[C@@H](CO)O2)cc1I`, the Potency was 3.72 µM (active).
Consider `CC1(C)CC(=O)c2c(C(F)(F)F)nn(-c3ccc(C(N)=O)c(NC4CCC(OC(=O)CN)CC4)c3)c2C1` (stereo not given), for which the Potency is 0.263 µM (active).
The same measure, in the same setting: for `Cc1ccc(NC(=O)Nc2cc(C(F)(F)F)ccc2F)cc1Nc1ccc2c(c1)NC(=O)/C2=C\c1ccc[nH]1` the value was 23.5 µM (active).
Regarding `Cc1nc(NC(=O)N2CCCC2C(N)=O)sc1-c1ccnc(C(C)(C)C(F)(F)F)c1` (stereo not given), the Potency is 20.9 µM (active).
Regarding `O=C(NC1CCOCC1)c1ccc(-c2cc(-c3cn[nH]c3-c3ccccn3)ccn2)cc1`, the viability is 101%.
Regarding `CCOc1cc2ncc(C#N)c(Nc3ccc(OCc4ccccn4)c(Cl)c3)c2cc1NC(=O)/C=C/CN(C)C`, the Potency was 4.68 µM (active).
As for `Cn1c2cc(S(C)=O)sc2c2cnn(Cc3cccc(N)c3)c(=O)c21` (stereo not given), the viability was 104%.
As to `Nc1cccc(-c2cc3c(Oc4cccc(O)c4)ncnc3[nH]2)c1`, the Potency is 20.9 µM (active).
The same measure, in the same setting: to `COc1cc2nccc(Oc3ccc(NC(=O)NC4CC4)c(Cl)c3)c2cc1C(N)=O` belongs 18.6 µM (active).
For the compound `CC1(C)Cc2c(sc(NC(=S)NC(=O)c3ccccc3)c2C(=O)O)CO1`, the viability was 110%.
As for `CCCCC(F)(F)[C@@]1(O)CC[C@H]2[C@H](CC(=O)[C@@H]2CCCCCCC(=O)O)O1`, the viability was 108%.
As to `C1CCC(C(CC2CCCCN2)C2CCCCC2)CC1` (stereo not given), the Potency is 11.8 µM (active).
`CC(C)C(C)C=CC(C)C1CCC2C3=CC=C4CC(O)CCC4(C)C3CCC21C` (stereo not given): the viability is 121%.
For `COc1nc(C)nc(Cl)c1NC1=NCCN1`, the viability is 107%.
Turning to `CCCCNc1ncc2c(-c3ccc(CN4CCN(C)CC4)cc3)cn(C3CCC(O)CC3)c2n1` (stereo not given), the Potency is 14.8 µM (active) and 11.8 µM (active).
Consider `CCC[C@@H](C=O)NC(=O)[C@H](CC(C)C)NC(=O)[C@H](CC(C)C)NC(=O)OCc1ccccc1` (Cbz-Leu-Leu-[Nva]-aldehyde), for which the Potency was 2.09 µM (active).
Same read-out and setting: to `Cc1cc(Nc2ncc(Cl)c(Nc3ccccc3S(=O)(=O)C(C)C)n2)c(OC(C)C)cc1C1CCNCC1` belongs 23.5 µM (active).
With `CCN(c1ccccc1)c1cc(NC)[n+](C)c(C)n1`, the viability was 117%.
Take `COc1ccc(-c2c(-c3ccc(O)cc3O)n[nH]c2C)cc1`: the viability is 84%.
`Cn1cc(-c2ccc(F)c(C(F)(F)F)c2)nc1C1CCN(c2ncnc3[nH]ncc23)CC1`: the viability is 96.6%.
Regarding `Cn1cc(-c2[nH]c3cc(NC(=O)[C@H](N)C4CCCCC4)cc4c3c2C=NNC4=O)cn1`, the Potency is 16.6 µM (active).
For `c1cc(-c2cnn3cc(-c4ccc(OCCN5CCCCC5)cc4)cnc23)ccn1`, the Potency is 8.33 µM (active).
Turning to `C[C@H]1C[C@@H]2[C@H]([C@@H](O)C[C@@]3(C)[C@H]2CC[C@]3(O)C(=O)CO)[C@@]2(C)C=CC(=O)C=C12`, the viability is 114%.
On the same count and under the same terms, to `CC1c2ccccc2CN1NC(=O)c1ccc(Cl)c(S(N)(=O)=O)c1` (stereo not given) belongs 109%.
Consider `NC(=O)c1cnc(N[C@@H]2CCCC[C@@H]2N)nc1Nc1cccc(-n2nccn2)c1`, for which the Potency was 23.5 µM (active).
Consider `Cc1cc2c(C(C)C)c(O)c(O)c(C=O)c2c(O)c1-c1c(C)cc2c(C(C)C)c(O)c(O)c(C=O)c2c1O`, for which the Potency was 9.34 µM (active).
As to `Cc1csc(NC(=O)c2sc3nc4c(c(C(F)(F)F)c3c2N)CCC4)n1`, the viability was 97.5%.
The same measure, in the same setting: to `Cc1ccccc1-n1c(Cn2nc(-c3cccc(O)c3)c3c(N)ncnc32)nc2cccc(C)c2c1=O` belongs 105%; to `O=P(O)(O)C(O)(Cn1ccnc1)P(=O)(O)O`, 112%; to `CC1Cc2ccccc2N1NC(=O)c1ccc(Cl)c(S(N)(=O)=O)c1` (stereo not given), 112%.
For `NCC1CCC(C(=O)O)CC1` (stereo not given), the viability is 115%.
With `COc1cc(N2CCC(N(C)C)CC2)ccc1Nc1ncc(Cl)c(Nc2ccccc2P(C)(C)=O)n1`, the Potency was 6.61 µM (active).
On to `N[C@@H](Cc1c[nH]c2ccc(O)cc12)C(=O)O`, for which the viability is 98.1%.
